Screens deposited in PubChem BioAssay by National Center for Advancing Translational Sciences (NCATS).
Most compounds without a hit are left out; they make up all but 21% or so of the library.
Pf growth 48h: P. falciparum growth inhibition at 48 hours (one generation). P. falciparum luciferase growth in erythrocytes, 48 h. Potency, µM (top dose mostly 28.7 µM), inactives show at the highest dose activity change, negative = inhibition, most hits filed as inhibitors. actives 5.9% (n = 310,000); also: potency is read from the fitted curve at half-maximal effect; % is scaled to controls: 0 for no effect and ±100 for the full control effect
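Read-out is firefly luciferase luminescence from an integrated reporter in P. falciparum, so falling signal marks reduced parasite growth. Infected erythrocytes were at 2% hematocrit and 0.1% parasitemia (final) in Albumax-supplemented RPMI 1640.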
Pf growth 96h: P. falciparum growth inhibition at 96 hour, primary screen for plastid delayed-death inhibitors | P. falciparum luciferase reporter growth, 96 h | Potency, µM (highest dose often 28.7 µM), without a hit: at the highest dose activity change, negative = inhibition, usual class: inhibitors | actives 6.9% (n = 320,000) | AID 504834; also: potency is read from the fitted curve at half-maximal effect; % is scaled to controls: 0 for no effect and ±100 for the full control effect
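Infected RBCs, 2% Hct / 0.05% parasitemia final; luciferase-reporter P. falciparum; cpd 96 h, 37 C, 5% CO2; luciferase detection reagent; luminescence.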
Cycloheximide cs: affects cycloheximide protein synthesis inhibition readout, counter-screen; AID 2314; actives 12% (n = 300,000); max response, %; cell reporter, cycloheximide protein synthesis inhibition counterscreen; in the data active = max response mostly above about 13%, no sharp cut-off; inactive = mostly below about 14%; also: read at 38.3 µM for the half of the compounds with a filed dose; 0% is about no effect
Shiga toxin inh: Shiga toxin inhibition. Vero cells, Shiga toxin protein synthesis inhibition reporter. inhibition, % at 38.7 µM. actives 9.2% (n = 290,000). AID 2315; in the data active = inhibition mostly above about 28%, no sharp cut-off; inactive = mostly below about 43%; also: 0% is about no effect
The depositor's hits bear a star; i = inactive; ? = inconclusive; nt = no result shown; + = active, no number; [ ] = remark or other dose. Unless noted, calls follow the shape of the dose curve; as a rule, active = well fitted inhibition curve with a large enough effect; inconclusive = small, poorly fitted or top-dose-only effect, or another doubt; inactive = no such curve, though single readings can be large or run the other way.

SMILES | Pf growth 48h | Pf growth 96h | Cycloheximide cs | Shiga toxin inh
c1ccc(C2[C@H]3CN(Cc4cccnc4)[C@H](c4ccccc4)C34CC2(c2ccccc2)C4)cc1 (stereo partly drawn) | 4.1µM* | 3.3µM* | -5 | 5
Fc1ccc(C2c3cccn3CCN2C(=S)Nc2cccc(Br)c2)cc1 (stereo not drawn) | 12µM* | ? | 16 | -14
O=C(CCn1cnc2ccccc21)N/N=C/c1ccccc1O | ? | 9% | 24* | 60*
CS(=O)(=O)NCCOc1ccc(S(=O)(=O)NCCOc2ccccc2)cc1 | 10µM* | 31% | 8 | -23
Fc1ccc(NC(=S)Nc2ccc3nccnc3c2)cc1 | 20% | 38% | 38* | 49
CCOC(=O)C(NC(C)=O)C(OC(C)=O)c1cccc(N(CCCl)CCCl)c1 (stereo not drawn) | ? | 10µM* | 5 | 19
COCc1c(C(=O)OCC(=O)NCCN2C(=O)CSC2=O)oc2ccccc12 | 8% | 9% | -2 | -6
COc1cccc(/C=N/NC(=O)c2c(-c3ccccc3)noc2C)c1 | -20% | ? | 3 | 25
CC1=C(C(=O)OCCCCCl)C(c2cc3c(cc2Br)OCO3)NC(=O)N1 (stereo not drawn) | -50% | ? | -2 | nt
C=CCn1c(-c2cccs2)nc2ccccc21 | 9% | 4% | 16* | 23*
O=S(=O)(Nc1ccc2c(c1)OCCO2)c1cccc(F)c1 | 33% | 88% | 25* | 25
Cc1ccc(NS(=O)(=O)c2ccc(OCC(=O)NCC3CCCO3)cc2)cc1 (stereo not drawn) | -1% | 9.3µM* | -3 | 34
O=C(Nc1nc(-c2ccccc2)cs1)c1ccc(Br)o1 | 1% | nt | 32* | 107*
CCOC(CCNC(=O)c1cn(C)c(=O)c2c1c1ccccc1n2C)OCC | -6% | 186% | -5 | -7
C#CCNC(=O)C1=C[C@H](C2CCCCC2)[C@@H](CCCO)[C@H](OCC)O1 | ? | ? | -2 | 14
CCC(C)c1ccc(NC(=O)C2CC2)cc1 (stereo not drawn) | ? | 171% | 25* | 59*
COCCNC(=O)C(c1ccc(O)cc1)N(Cc1ccco1)C(=O)CCC(=O)Nc1ccccn1 (stereo not drawn) | -3% | 18% | -1 | -3
CSc1nc(N)nc(SCC(=O)c2ccc(C)cc2)c1C#N | 85% | ? | 28* | +
O=C1OC(c2cc(I)c(O)c(I)c2)(c2cc(I)c(O)c(I)c2)c2ccccc21 | nt | nt | 1 | -2
CCOc1ccccc1N1C(=O)CN(Cc2ccc(OC)c(OC)c2)C1=S | 1%[0.00184 µM] | -28% | 2 | 1
CCOC(=O)c1c(C)nc2sc3c(c2c1-c1ccc(OC)cc1)NC(c1ccccc1)NC3=O (stereo not drawn) | 13µM* | 4.1µM* | -2 | -20
COC(=O)c1ccc2c(c1)C(C)(C)C(/C=C/c1ccccc1O)=[N+]2C | ? | ? | -13 | -26
CCC(C)NC(=O)[C@H]1N2C(=O)c3c(ccc(OC)c3OC)C2SC1(C)C (stereo partly drawn) | ? | -21% | 1 | 18
COc1ccc(CNC(NC(=O)c2ccccc2)(C(F)(F)F)C(F)(F)F)cc1 | 12µM* | ? | 0 | -2
O=c1c2cc(F)ccc2sn1-c1ccccc1 | 4.1µM* | 5.2µM* | nt | nt
SMILES | Pf growth 48h | Pf growth 96h | Cycloheximide cs | Shiga toxin inh
COc1ccc2cc(C#N)c(N3CCOCC3)nc2c1 | 6% | 2% | -2 | -3
CC1CCCCC1NC(=O)NC(=O)COC(=O)c1ccc(OC(F)F)cc1 (stereo not drawn) | -5% | 2% | nt | nt
Cc1ccc2nc(-c3ccc(NC(=O)COC(=O)c4ccc(Br)o4)cc3)sc2c1 | 284% | i | 27* | 81*
COc1cc(OC)c(OC)cc1/C=N/NC(=S)NCC1CCCO1 (stereo not drawn) | nt | ? | -2 | -13
COc1ccc(OC)c(S(=O)(=O)N2CCCCC2C(=O)N2CCN(c3ccccn3)CC2)c1 (stereo not drawn) | 12µM* | 25% | -2 | -14
O=C(COC(=O)c1cnc(Cl)c(Cl)c1)NCc1cccs1 | 0% | 15% | -3 | -4
COc1ccc(CCNC(=O)C2CCCN2C(=O)Nc2ccc(F)cc2)cc1OC (stereo not drawn) | 14% | 5% | 5 | -3
CC(=O)c1ccc(OCC(=O)N2CCCC(Nc3ccc(C)c(C)c3)C2)cc1 (stereo not drawn) | 27% | ? | -4 | -4
Cc1cc(-c2n[nH]c(=S)n2/N=C/c2ccc(Br)s2)n[nH]1 | 10% | 15% | 1 | -5
CC(=O)c1cnc2nc(SCc3ccc(C)cc3)nn2c1C | 28% | 13µM* | -2 | nt
Cc1cc(C)nc(N2CCC(C(=O)NCc3ccccc3)CC2)n1 | 22% | ? | -4 | -2
CC(C)/C=N/NC(=O)c1ccc(Cl)cc1 | 3% | 20% | 24* | 38
